Test in all cases: PBM; 200 nM protein, PBS
Conditions in all cases: dsDNA, one strand shown

In experiment [1] the target is NKX2-5 (Homo sapiens, UniProt P52952 125-210, R139K).
Experiment [2] has as its target T1, VENTX (Homo sapiens, UniProt O95231 78-163, R121Q).
T1 sequence: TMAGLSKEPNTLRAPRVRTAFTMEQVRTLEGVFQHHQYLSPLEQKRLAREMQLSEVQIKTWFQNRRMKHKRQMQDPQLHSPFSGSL

Experiment [3] has as its target T2, VENTX (Homo sapiens, UniProt O95231 78-163).
T2 sequence: T1 sequence with Q44R

The target in experiment [4] is T3, VENTX (Homo sapiens, UniProt O95231 78-163, Y115F).
T3 sequence: T1 sequence with Y38F, Q44R

Experiment [5] deals with NKX2-5 (Homo sapiens, UniProt P52952 125-210).
Chain of NKX2-5 (Homo sapiens, UniProt P52952 125-210) (P52952 125-210): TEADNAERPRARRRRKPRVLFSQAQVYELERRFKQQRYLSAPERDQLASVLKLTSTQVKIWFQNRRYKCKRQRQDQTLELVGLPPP
Experiment [6] has as its target T4, NKX2-4 (Homo sapiens, UniProt Q9H2Z4 175-261, P217L).
T4 sequence: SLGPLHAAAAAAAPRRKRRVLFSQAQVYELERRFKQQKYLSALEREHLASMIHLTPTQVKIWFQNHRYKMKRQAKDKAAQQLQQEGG

Experiment [7] deals with T5, NKX2-4 (Homo sapiens, UniProt Q9H2Z4 175-261, T231S).
T5 sequence: T4 sequence with L43P, T57S

Experiment [8] concerns the target T6, NKX2-4 (Homo sapiens, UniProt Q9H2Z4 175-261).
T6 sequence: T4 sequence with L43P

In experiment [9] the target is T7, NKX2-6 (Homo sapiens, UniProt A6NCS4 118-204, R150C).
T7 sequence: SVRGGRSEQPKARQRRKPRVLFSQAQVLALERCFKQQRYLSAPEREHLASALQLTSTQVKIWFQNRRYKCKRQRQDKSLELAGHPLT

The target in experiment [10] is T8, NKX2-6 (Homo sapiens, UniProt A6NCS4 118-204).
T8 sequence: T7 sequence with C33R

Experiment [11] has as its target T9, NKX2-4 (Homo sapiens, UniProt Q9H2Z4 175-261, R246Q).
T9 sequence: T4 sequence with L43P, R72Q

Experiment [12] addresses T10, NKX2-6 (Homo sapiens, UniProt A6NCS4 118-204, F151L).
T10 sequence: T7 sequence with C33R, F34L

The target of experiment [13] is NKX3-2 (Homo sapiens, UniProt P78367 192-278, P234S).
Chain of NKX3-2 (Homo sapiens, UniProt P78367 192-278, P234S) (P78367 192-278 P234S): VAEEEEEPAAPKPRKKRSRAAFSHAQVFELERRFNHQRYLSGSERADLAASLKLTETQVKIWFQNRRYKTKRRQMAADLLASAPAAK
For experiment [14], the target named is NKX3-2 (Homo sapiens, UniProt P78367 192-278).
Chain of NKX3-2 (Homo sapiens, UniProt P78367 192-278) (P78367 192-278): as the sequence (P78367 192-278 P234S) above, with S43P counted along it
The target of the next experiment is HOXB9 (Homo sapiens, UniProt P17482 171-250, R186Q).
Chain of HOXB9 (P17482 171-250 R186Q): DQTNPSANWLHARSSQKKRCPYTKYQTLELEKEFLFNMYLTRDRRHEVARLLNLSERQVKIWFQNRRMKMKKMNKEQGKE
Experiment [15] concerns the target ALX1 (Homo sapiens, UniProt Q15699 118-204, L144V).
Experiment [16] concerns the target ALX1 (Homo sapiens, UniProt Q15699 118-204, L144R).
Experiment [17] addresses ALX1 (Homo sapiens, UniProt Q15699 118-204).

Substitutions are numbered along the chain they refer to.

Chain of NKX2-5 (Homo sapiens, UniProt P52952 125-210, R139K) (P52952 125-210 R139K): as the sequence (P52952 125-210) above, with R15K counted along it
Chain of ALX1 (Homo sapiens, UniProt Q15699 118-204, L144V) (Q15699 118-204 L144V): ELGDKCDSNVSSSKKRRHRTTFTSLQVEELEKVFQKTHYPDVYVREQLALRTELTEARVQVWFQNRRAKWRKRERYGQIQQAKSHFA
Chain of ALX1 (Homo sapiens, UniProt Q15699 118-204, L144R) (Q15699 118-204 L144R): as the sequence (Q15699 118-204 L144V) above, with V27R counted along it
Chain of ALX1 (Homo sapiens, UniProt Q15699 118-204) (Q15699 118-204): as the sequence (Q15699 118-204 L144V) above, with V27L counted along it

Consider CTGGCCAG, for which the binding signal is 8.81 upbm affinity estimate (log intensity, higher = more binding, comparable within an allelic series) with NKX2-5 [1]; 8.26 upbm affinity estimate (log intensity, higher = more binding, comparable within an allelic series) with VENTX [2]; 8.37 upbm affinity estimate (log intensity, higher = more binding, comparable within an allelic series) with VENTX [3]; 8.37 upbm affinity estimate (log intensity, higher = more binding, comparable within an allelic series) with VENTX [4]; 8.9 upbm affinity estimate (log intensity, higher = more binding, comparable within an allelic series) with NKX2-5 [5].
In the case of TACTTGAA, the binding signal in the experiment with NKX2-5 [1] was 12.6 upbm affinity estimate (log intensity, higher = more binding, comparable within an allelic series); in the experiment with NKX2-4 [6], 12.7 upbm affinity estimate (log intensity, higher = more binding, comparable within an allelic series); in the experiment with NKX2-4 [7] it was 13.2 upbm affinity estimate (log intensity, higher = more binding, comparable within an allelic series); in the experiment with NKX2-4 [8] it was 12.6 upbm affinity estimate (log intensity, higher = more binding, comparable within an allelic series); in the experiment with NKX2-6 [9], 11.6 upbm affinity estimate (log intensity, higher = more binding, comparable within an allelic series); in the experiment with NKX2-6 [10], 13.4 upbm affinity estimate (log intensity, higher = more binding, comparable within an allelic series). Besides, the binding signal in the experiment with NKX2-4 [11] was 13.3 upbm affinity estimate (log intensity, higher = more binding, comparable within an allelic series); with NKX2-6 [12], 10.8 upbm affinity estimate (log intensity, higher = more binding, comparable within an allelic series); with NKX2-5 [5] it was 12.5 upbm affinity estimate (log intensity, higher = more binding, comparable within an allelic series).
Turning to CCGACGCC, the binding signal with NKX2-5 [1] is 8.82 upbm affinity estimate (log intensity, higher = more binding, comparable within an allelic series); with VENTX [2] it was 8.14 upbm affinity estimate (log intensity, higher = more binding, comparable within an allelic series); with VENTX [3] it was 8.37 upbm affinity estimate (log intensity, higher = more binding, comparable within an allelic series); with VENTX [4], 8.23 upbm affinity estimate (log intensity, higher = more binding, comparable within an allelic series); in the experiment with NKX2-6 [10] it was 8.94 upbm affinity estimate (log intensity, higher = more binding, comparable within an allelic series); with NKX2-6 [12], 9.35 upbm affinity estimate (log intensity, higher = more binding, comparable within an allelic series). The binding signal with NKX3-2 [13] was 10.5 upbm affinity estimate (log intensity, higher = more binding, comparable within an allelic series); with NKX2-5 [5], 8.73 upbm affinity estimate (log intensity, higher = more binding, comparable within an allelic series); with NKX3-2 [14] it was 10.5 upbm affinity estimate (log intensity, higher = more binding, comparable within an allelic series).
Turning to CATGCGCC, the binding signal with NKX2-5 [1] is 8.86 upbm affinity estimate (log intensity, higher = more binding, comparable within an allelic series); in the experiment with HOXB9, 8.56 upbm affinity estimate (log intensity, higher = more binding, comparable within an allelic series); with NKX2-5 [5] it was 8.85 upbm affinity estimate (log intensity, higher = more binding, comparable within an allelic series).
In the case of AGTCCGGG, the binding signal in the experiment with NKX2-5 [1] is 9.14 upbm affinity estimate (log intensity, higher = more binding, comparable within an allelic series); with NKX2-4 [6], 9.61 upbm affinity estimate (log intensity, higher = more binding, comparable within an allelic series); with NKX2-4 [7] it was 9.48 upbm affinity estimate (log intensity, higher = more binding, comparable within an allelic series); in the experiment with NKX2-4 [8], 9.52 upbm affinity estimate (log intensity, higher = more binding, comparable within an allelic series); in the experiment with NKX2-4 [11] it was 9.63 upbm affinity estimate (log intensity, higher = more binding, comparable within an allelic series); with NKX2-5 [5] it was 9.09 upbm affinity estimate (log intensity, higher = more binding, comparable within an allelic series).
On to ACTTGAGA, for which the binding signal with NKX2-5 [1] is 12.3 upbm affinity estimate (log intensity, higher = more binding, comparable within an allelic series); in the experiment with NKX2-4 [6], 12.6 upbm affinity estimate (log intensity, higher = more binding, comparable within an allelic series); with NKX2-4 [7] it was 12.9 upbm affinity estimate (log intensity, higher = more binding, comparable within an allelic series); with NKX2-4 [8], 12.4 upbm affinity estimate (log intensity, higher = more binding, comparable within an allelic series); with NKX2-4 [11] it was 13.1 upbm affinity estimate (log intensity, higher = more binding, comparable within an allelic series); with NKX2-6 [12], 10.7 upbm affinity estimate (log intensity, higher = more binding, comparable within an allelic series). Further, the binding signal with NKX2-5 [5] was 12.2 upbm affinity estimate (log intensity, higher = more binding, comparable within an allelic series).
As for GTACTTCA, the binding signal in the experiment with NKX2-5 [1] was 12.5 upbm affinity estimate (log intensity, higher = more binding, comparable within an allelic series); with NKX2-4 [6] it was 12.7 upbm affinity estimate (log intensity, higher = more binding, comparable within an allelic series); with NKX2-4 [7] it was 13.1 upbm affinity estimate (log intensity, higher = more binding, comparable within an allelic series); with NKX2-4 [8], 12.6 upbm affinity estimate (log intensity, higher = more binding, comparable within an allelic series); in the experiment with NKX2-6 [9] it was 11.7 upbm affinity estimate (log intensity, higher = more binding, comparable within an allelic series); in the experiment with NKX2-6 [10] it was 13.4 upbm affinity estimate (log intensity, higher = more binding, comparable within an allelic series). For the same sequence, the binding signal in the experiment with NKX2-4 [11] is 13.2 upbm affinity estimate (log intensity, higher = more binding, comparable within an allelic series); with NKX2-6 [12] it was 10.8 upbm affinity estimate (log intensity, higher = more binding, comparable within an allelic series); in the experiment with NKX2-5 [5] it was 12.4 upbm affinity estimate (log intensity, higher = more binding, comparable within an allelic series).
As for ACGGCCTG, the binding signal was 8.92 upbm affinity estimate (log intensity, higher = more binding, comparable within an allelic series) in the experiment with NKX2-5 [1]; 9.73 upbm affinity estimate (log intensity, higher = more binding, comparable within an allelic series) in the experiment with NKX2-4 [6]; 9.59 upbm affinity estimate (log intensity, higher = more binding, comparable within an allelic series) with NKX2-4 [7]; 9.65 upbm affinity estimate (log intensity, higher = more binding, comparable within an allelic series) with NKX2-4 [8]; 9.71 upbm affinity estimate (log intensity, higher = more binding, comparable within an allelic series) with NKX2-4 [11]; 8.81 upbm affinity estimate (log intensity, higher = more binding, comparable within an allelic series) in the experiment with NKX2-5 [5].
For the sequence CGGTCGGC, the binding signal in the experiment with NKX2-5 [1] is 8.67 upbm affinity estimate (log intensity, higher = more binding, comparable within an allelic series); in the experiment with VENTX [2], 8.16 upbm affinity estimate (log intensity, higher = more binding, comparable within an allelic series); in the experiment with VENTX [3] it was 8.35 upbm affinity estimate (log intensity, higher = more binding, comparable within an allelic series); with VENTX [4], 8.29 upbm affinity estimate (log intensity, higher = more binding, comparable within an allelic series); with ALX1 [15], 6.28 upbm affinity estimate (log intensity, higher = more binding, comparable within an allelic series); with ALX1 [16], 6.31 upbm affinity estimate (log intensity, higher = more binding, comparable within an allelic series). For the same sequence, the binding signal in the experiment with ALX1 [17] is 6.46 upbm affinity estimate (log intensity, higher = more binding, comparable within an allelic series); with NKX2-5 [5] it was 8.65 upbm affinity estimate (log intensity, higher = more binding, comparable within an allelic series).

Values taken from publication PMC11006913.
